The values that follow come from PMC7862700, “An all-to-all approach to the identification of sequence-specific readers for epigenetic DNA modifications on cytosine”.

Common to all, as to experiment: DAPPL (digital affinity profiling via proximity ligation, sequencing); 10 mM Tris-HCl pH 7.5, 50 mM NaCl, 1 mM DTT, 4% glycerol, room temperature, 30 min; GST-TFs on glutathione beads, 16-mer random dsDNA library, 0.1% formaldehyde crosslink after washing; high values mean tight binding
In one assay the target is T1, FLI1 (Homo sapiens, UniProt Q01543 1-452).
T1 sequence: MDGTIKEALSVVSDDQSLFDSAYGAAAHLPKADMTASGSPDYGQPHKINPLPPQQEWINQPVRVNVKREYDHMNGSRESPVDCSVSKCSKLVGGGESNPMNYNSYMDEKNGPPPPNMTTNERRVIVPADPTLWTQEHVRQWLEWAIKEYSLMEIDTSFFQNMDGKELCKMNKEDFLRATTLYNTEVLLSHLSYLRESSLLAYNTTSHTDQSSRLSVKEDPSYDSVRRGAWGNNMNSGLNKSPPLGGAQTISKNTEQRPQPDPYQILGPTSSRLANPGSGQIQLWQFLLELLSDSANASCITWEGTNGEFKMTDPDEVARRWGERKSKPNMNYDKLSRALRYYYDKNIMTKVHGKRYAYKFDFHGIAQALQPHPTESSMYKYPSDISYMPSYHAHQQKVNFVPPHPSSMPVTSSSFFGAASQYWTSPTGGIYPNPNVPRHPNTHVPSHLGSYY
To be noted: protein: recombinant; tags: N-terminal GST; dsDNA, one strand shown. Summed up: (§1)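 Beads coated with glutathione captured GST-fused human transcription factors that had been expressed in yeast, and the factors were then given DNA barcodes and pooled with a tag-only sample. The pools were incubated with 200 nmole of a random double-stranded 16-mer DNA library in Tris/NaCl/DTT/glycerol buffer for 30 min at room temperature, washed, crosslinked with 0.1% formaldehyde and proximity-ligated with BsaI/T4 ligase at 37 °C for 1 h. PCR amplification and Illumina NextSeq500 sequencing came last. Binding signal is each hexamer's read frequency for a factor divided by its frequency for the tag-only sample.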

Another assay concerns the target T2, ELK1 (Homo sapiens, UniProt P19419 1-428).
T2 sequence: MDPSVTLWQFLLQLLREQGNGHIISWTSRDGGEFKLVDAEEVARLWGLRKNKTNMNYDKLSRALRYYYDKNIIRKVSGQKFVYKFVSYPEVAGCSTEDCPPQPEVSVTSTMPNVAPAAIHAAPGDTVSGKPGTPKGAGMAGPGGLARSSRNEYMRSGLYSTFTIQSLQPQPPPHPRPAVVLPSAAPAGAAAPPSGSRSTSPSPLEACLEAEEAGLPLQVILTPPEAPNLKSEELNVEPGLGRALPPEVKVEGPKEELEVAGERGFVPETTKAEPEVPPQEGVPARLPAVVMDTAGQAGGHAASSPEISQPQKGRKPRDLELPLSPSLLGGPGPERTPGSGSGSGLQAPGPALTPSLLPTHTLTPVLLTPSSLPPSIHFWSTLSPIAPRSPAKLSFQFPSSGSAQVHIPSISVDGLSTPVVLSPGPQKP
To be noted: protein: recombinant; tags: N-terminal GST; dsDNA, one strand shown. In short, it runs like this: as §1

The target in the next assay is T3, GABPA (Homo sapiens, UniProt Q06546 1-454).
T3 sequence: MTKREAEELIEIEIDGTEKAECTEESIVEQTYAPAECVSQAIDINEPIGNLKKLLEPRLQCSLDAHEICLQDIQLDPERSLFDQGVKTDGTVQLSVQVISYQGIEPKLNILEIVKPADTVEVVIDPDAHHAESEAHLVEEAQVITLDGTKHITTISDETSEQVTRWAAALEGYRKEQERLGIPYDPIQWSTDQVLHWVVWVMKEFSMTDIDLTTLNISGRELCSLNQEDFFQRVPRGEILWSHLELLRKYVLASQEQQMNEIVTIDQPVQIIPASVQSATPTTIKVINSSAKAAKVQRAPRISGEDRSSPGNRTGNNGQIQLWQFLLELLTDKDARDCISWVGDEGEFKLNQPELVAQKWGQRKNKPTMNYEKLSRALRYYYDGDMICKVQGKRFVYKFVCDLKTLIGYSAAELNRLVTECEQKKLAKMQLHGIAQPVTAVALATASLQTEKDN
To be noted: protein: recombinant; tags: N-terminal GST; dsDNA, one strand shown. In short, it runs like this:
as §1

The next assay deals with T4, ERG (Homo sapiens, UniProt P11308 1-479).
T4 sequence: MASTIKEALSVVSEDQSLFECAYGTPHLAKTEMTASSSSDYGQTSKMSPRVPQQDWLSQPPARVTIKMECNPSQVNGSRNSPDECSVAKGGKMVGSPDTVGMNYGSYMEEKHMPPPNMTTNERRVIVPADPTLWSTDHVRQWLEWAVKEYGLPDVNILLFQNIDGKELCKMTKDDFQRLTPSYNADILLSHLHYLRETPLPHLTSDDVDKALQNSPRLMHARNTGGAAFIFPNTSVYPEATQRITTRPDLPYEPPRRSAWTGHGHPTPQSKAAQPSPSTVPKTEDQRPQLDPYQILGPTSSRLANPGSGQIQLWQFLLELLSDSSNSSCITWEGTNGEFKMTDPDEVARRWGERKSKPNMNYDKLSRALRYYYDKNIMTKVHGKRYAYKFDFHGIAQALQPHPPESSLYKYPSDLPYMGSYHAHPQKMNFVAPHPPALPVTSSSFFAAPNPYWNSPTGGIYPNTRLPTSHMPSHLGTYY
To be noted: protein: recombinant; tags: N-terminal GST; dsDNA, one strand shown. In short, it runs like this: as §1

Another assay addresses ELF1 (Homo sapiens, UniProt P32519 1-619). The conditions noted are these: protein: recombinant; tags: N-terminal GST; dsDNA, one strand shown. In short, it runs like this: as §1
In another assay the target is T5, EHF (Homo sapiens, UniProt Q9NZC4 1-300).
T5 sequence: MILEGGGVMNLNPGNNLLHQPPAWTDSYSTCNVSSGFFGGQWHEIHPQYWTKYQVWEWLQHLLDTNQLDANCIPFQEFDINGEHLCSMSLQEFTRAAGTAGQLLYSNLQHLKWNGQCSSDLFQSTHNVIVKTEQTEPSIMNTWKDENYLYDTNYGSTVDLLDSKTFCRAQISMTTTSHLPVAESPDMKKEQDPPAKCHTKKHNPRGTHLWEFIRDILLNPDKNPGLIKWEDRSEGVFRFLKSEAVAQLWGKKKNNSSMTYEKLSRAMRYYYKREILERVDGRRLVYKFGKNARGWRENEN
To be noted: protein: recombinant; tags: N-terminal GST; dsDNA, one strand shown. In short, it runs like this:
as §1

In the next assay the target is SPI1 (Homo sapiens, UniProt P17947 1-270). The conditions noted are these: protein: recombinant; tags: N-terminal GST; dsDNA, one strand shown. In short, it runs like this:
as §1

A further assay deals with SPIB (Homo sapiens, UniProt Q01892 1-262). The conditions noted are these: protein: recombinant; tags: N-terminal GST; dsDNA, one strand shown. Summed up:
as §1

A further assay addresses T6, ELK3 (Homo sapiens, UniProt P41970 1-407).
T6 sequence: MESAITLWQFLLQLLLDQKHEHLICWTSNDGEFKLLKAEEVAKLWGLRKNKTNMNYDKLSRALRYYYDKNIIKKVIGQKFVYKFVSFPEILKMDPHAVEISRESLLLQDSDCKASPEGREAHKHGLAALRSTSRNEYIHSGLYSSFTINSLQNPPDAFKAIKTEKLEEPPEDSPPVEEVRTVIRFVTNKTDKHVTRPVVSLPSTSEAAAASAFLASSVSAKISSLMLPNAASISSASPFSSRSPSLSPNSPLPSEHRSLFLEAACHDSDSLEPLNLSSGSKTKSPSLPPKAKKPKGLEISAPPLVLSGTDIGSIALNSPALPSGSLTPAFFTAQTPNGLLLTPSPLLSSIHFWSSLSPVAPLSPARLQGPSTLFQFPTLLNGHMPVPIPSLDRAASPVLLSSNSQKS
The conditions noted are these: protein: recombinant; tags: N-terminal GST; dsDNA, one strand shown. In short, it runs like this: as §1

The target in the next assay is T7, FEV (Homo sapiens, UniProt Q99581 1-238).
T7 sequence: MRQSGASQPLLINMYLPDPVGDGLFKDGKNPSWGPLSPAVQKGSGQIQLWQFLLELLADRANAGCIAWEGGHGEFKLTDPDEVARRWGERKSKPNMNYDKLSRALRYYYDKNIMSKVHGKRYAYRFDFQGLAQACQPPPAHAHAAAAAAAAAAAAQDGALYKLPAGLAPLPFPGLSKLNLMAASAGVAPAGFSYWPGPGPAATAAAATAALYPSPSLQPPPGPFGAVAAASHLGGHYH
The conditions noted are these: protein: recombinant; tags: N-terminal GST; dsDNA, one strand shown. In short, it runs like this: as §1

For the next assay, the target named is ETV5 (Homo sapiens, UniProt P41161 1-510). To be noted: protein: recombinant; tags: N-terminal GST; dsDNA, one strand shown. In short, it runs like this: as §1
Another assay addresses HSF1 (Homo sapiens, UniProt Q00613 1-529). To be noted: protein: recombinant; tags: N-terminal GST; chain copies: 3; dsDNA, one strand shown. In short, it runs like this:
as §1

In a further assay the target is ELF4 (Homo sapiens, UniProt Q99607 1-663). To be noted: protein: recombinant; tags: N-terminal GST; dsDNA, one strand shown. Summed up: as §1
The target in the next assay is T8, ELK4 (Homo sapiens, UniProt P28324-2 1-405).
T8 sequence: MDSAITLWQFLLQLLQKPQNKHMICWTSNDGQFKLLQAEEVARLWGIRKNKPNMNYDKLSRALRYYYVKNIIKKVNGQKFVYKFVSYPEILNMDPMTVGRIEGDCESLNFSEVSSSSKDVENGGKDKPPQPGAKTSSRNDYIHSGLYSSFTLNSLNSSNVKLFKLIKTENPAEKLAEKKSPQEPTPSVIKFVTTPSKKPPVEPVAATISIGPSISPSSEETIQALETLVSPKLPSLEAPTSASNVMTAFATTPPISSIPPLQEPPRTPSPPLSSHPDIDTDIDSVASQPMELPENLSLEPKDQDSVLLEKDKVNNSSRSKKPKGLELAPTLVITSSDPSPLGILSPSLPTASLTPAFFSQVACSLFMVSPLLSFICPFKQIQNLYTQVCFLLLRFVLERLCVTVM
To be noted: protein: recombinant; tags: N-terminal GST; dsDNA, one strand shown. In short, it runs like this:
as §1

Another assay concerns the target T9, ETV2 (Homo sapiens, UniProt O00321 1-342).
T9 sequence: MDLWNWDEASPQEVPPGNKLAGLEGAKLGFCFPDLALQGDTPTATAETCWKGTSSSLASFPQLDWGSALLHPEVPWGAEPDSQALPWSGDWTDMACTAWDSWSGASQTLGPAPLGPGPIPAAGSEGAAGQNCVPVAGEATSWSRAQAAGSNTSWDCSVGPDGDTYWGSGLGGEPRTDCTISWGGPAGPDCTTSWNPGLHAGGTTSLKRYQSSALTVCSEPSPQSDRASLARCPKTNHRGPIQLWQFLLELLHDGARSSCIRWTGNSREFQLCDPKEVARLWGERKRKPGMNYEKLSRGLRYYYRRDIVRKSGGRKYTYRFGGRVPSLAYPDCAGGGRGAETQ
The conditions noted are these: protein: recombinant; tags: N-terminal GST; dsDNA, one strand shown. Summed up: as §1

For the next assay, the target named is T10, ELF3 (Homo sapiens, UniProt P78545 1-371).
T10 sequence: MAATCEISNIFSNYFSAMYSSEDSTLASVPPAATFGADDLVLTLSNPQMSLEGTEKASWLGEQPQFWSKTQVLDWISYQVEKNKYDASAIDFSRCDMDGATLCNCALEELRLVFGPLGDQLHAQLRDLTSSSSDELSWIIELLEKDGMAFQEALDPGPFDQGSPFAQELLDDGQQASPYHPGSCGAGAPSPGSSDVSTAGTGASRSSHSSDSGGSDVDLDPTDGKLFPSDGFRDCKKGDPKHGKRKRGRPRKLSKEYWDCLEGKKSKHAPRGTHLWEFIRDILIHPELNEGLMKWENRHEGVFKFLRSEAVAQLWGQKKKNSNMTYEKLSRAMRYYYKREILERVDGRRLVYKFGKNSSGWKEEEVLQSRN
To be noted: protein: recombinant; tags: N-terminal GST; dsDNA, one strand shown. In short, it runs like this:
as §1

Another assay addresses CRX (Homo sapiens, UniProt O43186 1-299). To be noted: protein: recombinant; tags: N-terminal GST; dsDNA, one strand shown. Summed up:
as §1

For the next assay, the target named is ETV1 (Homo sapiens, UniProt P50549 1-477). The conditions noted are these: protein: recombinant; tags: N-terminal GST; dsDNA, one strand shown. In short, it runs like this: as §1
ETV1, sequence (P50549 whole entry): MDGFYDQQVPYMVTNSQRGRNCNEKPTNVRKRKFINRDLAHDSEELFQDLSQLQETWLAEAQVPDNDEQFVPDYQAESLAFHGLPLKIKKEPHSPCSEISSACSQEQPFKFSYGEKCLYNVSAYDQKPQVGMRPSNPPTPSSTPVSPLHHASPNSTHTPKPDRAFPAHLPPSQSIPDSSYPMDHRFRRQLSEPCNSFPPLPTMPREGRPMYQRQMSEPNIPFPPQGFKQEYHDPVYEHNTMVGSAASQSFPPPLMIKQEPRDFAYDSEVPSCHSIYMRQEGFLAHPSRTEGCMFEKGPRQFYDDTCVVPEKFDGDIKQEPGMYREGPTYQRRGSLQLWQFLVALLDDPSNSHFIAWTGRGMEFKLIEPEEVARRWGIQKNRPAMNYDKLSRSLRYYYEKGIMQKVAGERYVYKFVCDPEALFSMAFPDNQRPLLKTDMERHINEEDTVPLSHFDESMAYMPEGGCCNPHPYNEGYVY

ELF1, sequence (P32519 whole entry): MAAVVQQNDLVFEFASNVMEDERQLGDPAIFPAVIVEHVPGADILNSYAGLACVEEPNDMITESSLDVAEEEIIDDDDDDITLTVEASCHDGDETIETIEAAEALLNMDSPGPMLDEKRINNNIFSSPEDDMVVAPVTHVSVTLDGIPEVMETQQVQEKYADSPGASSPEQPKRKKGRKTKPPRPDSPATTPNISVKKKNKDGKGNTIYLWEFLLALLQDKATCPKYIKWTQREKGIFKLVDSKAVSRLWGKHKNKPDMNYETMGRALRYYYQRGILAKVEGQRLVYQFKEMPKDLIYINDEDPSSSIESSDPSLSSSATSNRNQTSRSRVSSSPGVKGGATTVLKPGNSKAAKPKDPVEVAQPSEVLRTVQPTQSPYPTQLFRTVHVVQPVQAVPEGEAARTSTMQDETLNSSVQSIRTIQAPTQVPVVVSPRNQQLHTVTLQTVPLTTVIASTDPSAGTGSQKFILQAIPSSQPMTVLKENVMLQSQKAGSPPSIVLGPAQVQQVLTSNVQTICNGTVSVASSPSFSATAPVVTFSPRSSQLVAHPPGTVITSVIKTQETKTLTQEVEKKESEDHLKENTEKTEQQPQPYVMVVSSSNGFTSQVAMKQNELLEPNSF
CRX, sequence (O43186 whole entry): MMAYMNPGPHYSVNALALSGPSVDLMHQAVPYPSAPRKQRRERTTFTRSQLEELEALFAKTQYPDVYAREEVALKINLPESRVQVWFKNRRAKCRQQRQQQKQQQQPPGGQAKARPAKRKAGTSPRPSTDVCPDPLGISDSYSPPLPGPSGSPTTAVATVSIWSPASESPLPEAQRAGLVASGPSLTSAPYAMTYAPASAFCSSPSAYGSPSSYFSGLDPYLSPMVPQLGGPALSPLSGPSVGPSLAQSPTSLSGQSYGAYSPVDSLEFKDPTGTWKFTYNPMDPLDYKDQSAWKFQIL
ETV5, sequence (P41161 whole entry): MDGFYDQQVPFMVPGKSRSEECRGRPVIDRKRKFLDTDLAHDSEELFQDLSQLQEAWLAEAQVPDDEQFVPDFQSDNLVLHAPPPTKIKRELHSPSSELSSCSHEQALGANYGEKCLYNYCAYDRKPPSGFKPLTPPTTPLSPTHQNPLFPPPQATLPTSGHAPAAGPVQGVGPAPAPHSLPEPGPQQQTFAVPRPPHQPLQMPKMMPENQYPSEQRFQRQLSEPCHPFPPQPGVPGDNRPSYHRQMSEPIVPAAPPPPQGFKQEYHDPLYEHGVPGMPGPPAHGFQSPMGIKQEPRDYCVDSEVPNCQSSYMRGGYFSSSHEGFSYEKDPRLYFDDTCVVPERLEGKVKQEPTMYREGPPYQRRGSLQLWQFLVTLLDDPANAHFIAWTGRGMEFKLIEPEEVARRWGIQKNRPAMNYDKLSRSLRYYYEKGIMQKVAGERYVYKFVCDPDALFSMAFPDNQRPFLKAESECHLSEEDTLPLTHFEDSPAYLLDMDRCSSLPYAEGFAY
SPIB, sequence (Q01892 whole entry): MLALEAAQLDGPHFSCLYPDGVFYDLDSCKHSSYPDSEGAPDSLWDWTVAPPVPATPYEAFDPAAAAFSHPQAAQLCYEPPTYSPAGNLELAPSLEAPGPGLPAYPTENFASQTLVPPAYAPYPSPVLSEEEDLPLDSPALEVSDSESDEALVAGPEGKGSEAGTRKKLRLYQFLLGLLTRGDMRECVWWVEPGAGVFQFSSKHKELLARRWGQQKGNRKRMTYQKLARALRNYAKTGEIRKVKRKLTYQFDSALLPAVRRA
HSF1, sequence (Q00613 whole entry): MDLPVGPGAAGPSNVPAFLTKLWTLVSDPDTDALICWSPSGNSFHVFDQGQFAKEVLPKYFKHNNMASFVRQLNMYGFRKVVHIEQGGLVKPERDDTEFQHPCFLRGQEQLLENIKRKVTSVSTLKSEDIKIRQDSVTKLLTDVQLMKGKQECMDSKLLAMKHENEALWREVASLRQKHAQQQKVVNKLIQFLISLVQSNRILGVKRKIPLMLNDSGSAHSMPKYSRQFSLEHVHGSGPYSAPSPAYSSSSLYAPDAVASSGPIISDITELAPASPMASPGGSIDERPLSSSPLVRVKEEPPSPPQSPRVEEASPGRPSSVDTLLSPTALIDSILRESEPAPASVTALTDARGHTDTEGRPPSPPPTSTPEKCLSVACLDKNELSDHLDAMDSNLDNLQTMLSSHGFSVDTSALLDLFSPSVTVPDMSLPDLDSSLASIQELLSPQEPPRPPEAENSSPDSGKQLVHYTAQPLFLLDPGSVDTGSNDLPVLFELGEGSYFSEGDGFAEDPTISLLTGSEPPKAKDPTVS
ELF4, sequence (Q99607 whole entry): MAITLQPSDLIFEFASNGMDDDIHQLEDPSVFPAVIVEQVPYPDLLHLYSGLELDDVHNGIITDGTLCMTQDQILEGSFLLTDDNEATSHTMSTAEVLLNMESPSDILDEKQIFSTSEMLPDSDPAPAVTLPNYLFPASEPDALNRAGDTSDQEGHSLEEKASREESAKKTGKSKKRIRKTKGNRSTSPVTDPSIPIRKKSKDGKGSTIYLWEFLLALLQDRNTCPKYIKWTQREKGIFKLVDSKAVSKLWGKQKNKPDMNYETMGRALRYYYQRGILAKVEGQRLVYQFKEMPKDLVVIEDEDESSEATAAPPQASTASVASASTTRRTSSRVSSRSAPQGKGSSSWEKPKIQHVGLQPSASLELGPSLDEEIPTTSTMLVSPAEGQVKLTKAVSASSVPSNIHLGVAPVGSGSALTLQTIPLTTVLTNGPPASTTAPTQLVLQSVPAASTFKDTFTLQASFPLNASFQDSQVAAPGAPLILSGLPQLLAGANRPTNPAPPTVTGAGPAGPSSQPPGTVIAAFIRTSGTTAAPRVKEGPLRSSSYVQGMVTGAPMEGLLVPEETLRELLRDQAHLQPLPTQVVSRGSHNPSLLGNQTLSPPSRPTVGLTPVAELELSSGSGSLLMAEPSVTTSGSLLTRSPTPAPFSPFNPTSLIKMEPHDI

As for TGCAAA, the binding signal in the assay with FLI1 was 1.13 fold enrichment (6-mer frequency, TF over GST control); with ELK1, 1.11 fold enrichment (6-mer frequency, TF over GST control); in the assay with GABPA it was 1.07 fold enrichment (6-mer frequency, TF over GST control); with ERG, 1.14 fold enrichment (6-mer frequency, TF over GST control); with ELF1, 1.19 fold enrichment (6-mer frequency, TF over GST control); with EHF, 1.16 fold enrichment (6-mer frequency, TF over GST control). Moreover, the binding signal with SPI1 is 1.14 fold enrichment (6-mer frequency, TF over GST control); with SPIB, 1.12 fold enrichment (6-mer frequency, TF over GST control); with ELK3, 1.14 fold enrichment (6-mer frequency, TF over GST control); in the assay with FEV, 1.12 fold enrichment (6-mer frequency, TF over GST control); in the assay with ETV5 it was 1.09 fold enrichment (6-mer frequency, TF over GST control); with HSF1, 1.06 fold enrichment (6-mer frequency, TF over GST control). Besides, the binding signal in the assay with ELF4 was 1.13 fold enrichment (6-mer frequency, TF over GST control); with ELK4, 1.14 fold enrichment (6-mer frequency, TF over GST control); in the assay with ETV2, 1.08 fold enrichment (6-mer frequency, TF over GST control); in the assay with ELF3, 1.2 fold enrichment (6-mer frequency, TF over GST control); in the assay with CRX it was 1.01 fold enrichment (6-mer frequency, TF over GST control); with ETV1 it was 1.14 fold enrichment (6-mer frequency, TF over GST control).
